# Measured values as given in PubChem BioAssay (NCI).
# This is part of a sample that, as a whole, favours compounds with a hit. Of some 83,000 tested, about 20% had one in any assay.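 Note: values are percent growth. 100 is the growth of untreated cells, values between 100 and 0 indicate rising inhibition; between -100 and 0 indicates cell death.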 A number with no mark means an inactive call. The source made the active and inactive calls. How the source made its calls: active means growth percent below 10; inactive means the rest.
# Key:
# Assay in all cases: NCI-60 one-dose screen, 48 h (100 = growth as untreated, 0 = no growth, -100 = all killed)
# Conditions in all cases: 10 µM unless noted
# NCI-H23 lung = system: NCI-H23 lung
# NCI-H226 lung = system: NCI-H226 lung
# HOP-62 NSCLC = system: HOP-62 NSCLC
# NCI-H460 lung = system: NCI-H460 lung
# HOP-92 NSCLC = system: HOP-92 NSCLC
# NCI-H522 lung = system: NCI-H522 lung
# A549/ATCC NSCLC = system: A549/ATCC NSCLC
# 786-0 renal = system: 786-0 renal
# COLO 205 colon = system: COLO 205 colon
# DU-145 prostate = system: DU-145 prostate
# MALME-3M melanoma = system: MALME-3M melanoma
# MDA-MB-231 breast = system: MDA-MB-231 breast
# RXF 393 renal = system: RXF 393 renal
# SF-268 CNS = system: SF-268 CNS
# SF-295 CNS = system: SF-295 CNS
# SF-539 CNS = system: SF-539 CNS
# UACC-257 melanoma = system: UACC-257 melanoma
# M14 melanoma = system: M14 melanoma
# K-562 leukemia = system: K-562 leukemia
# NCI-H322M lung = system: NCI-H322M lung
SMILES,growth (NCI-H23 lung),growth (NCI-H226 lung),growth (HOP-62 NSCLC),growth (NCI-H460 lung),growth (HOP-92 NSCLC),growth (NCI-H522 lung),growth (A549/ATCC NSCLC),growth (786-0 renal),growth (COLO 205 colon),growth (DU-145 prostate),growth (MALME-3M melanoma),growth (MDA-MB-231 breast),growth (RXF 393 renal),growth (SF-268 CNS),growth (SF-295 CNS),growth (SF-539 CNS),growth (UACC-257 melanoma),growth (M14 melanoma),growth (K-562 leukemia),growth (NCI-H322M lung)
COc1cc(C(=O)Nc2cc3c(cc2Oc2cc(C)cc(C)c2)C(=O)N(C)[C@@H](CC(=O)N(C)O)C(=O)N3)c(Br)c(OC)c1OC,-20.4% (active),-17.2% (active),-15.7% (active),-14.7% (active),-16.4% (active),-43.1% (active),-4.48% (active),-38.5% (active),-17.9% (active),-31.7% (active),-55.3% (active),-34.3% (active),-56.7% (active),-27.1% (active),-34.6% (active),-46.7% (active),-12.4% (active),-88.2% (active),,
COc1cc(C2C3=C(COC3=O)N(CCO)c3cc4c(cc32)CCC4)cc(OC)c1OC (stereo unspecified),-26.2% (active),2.98% (active),7.11% (active),-44.8% (active),78.2%,-26.7% (active),28.9%,-4.65% (active),-98.8% (active),-23.7% (active),54.9%,1.31% (active),26.5%,22%,-23.6% (active),-29.8% (active),52.9%,-34% (active),,
COc1ccc(-c2nc(S(=O)(=O)c3ccccc3)c(S(=O)CC(=O)N3CCC(C)CC3)o2)cc1 (stereo unspecified),54.1%,80.3%,76.6%,80.4%,-22.6% (active),-86.6% (active),77.4%,10.3%,48.7%,42.5%,-16.6% (active),24.7%,17.2%,62.5%,92.9%,40.4%,65.9%,35.1%,,
CC1(C)NCCC[C@]2(C)[C@H]3CC(=O)[C@H]4[C@@H]5C[C@](C)(CO)CC[C@]5(C)CC[C@@]4(C)[C@]3(C)CC[C@@H]12,104%,97.9%,92.4%,99.6%,84%,101%,92%,94%,94.2%,96.4%,102%,118%,91.4%,85.3%,106%,91.2%,114%,92.6%,,
O=[N+]([O-])c1ccc(N=Nc2cc(S(=O)(=O)O)c3cccc(S(=O)(=O)O)c3c2O)cc1,103%,105%,107%,116%,87.8%,110%,114%,114%,127%,132%,84.5%,112%,121%,115%,125%,104%,113%,97.6%,,
COc1ccc(-c2[nH][nH]c(=O)c2-c2nc3ccccc3s2)cc1,105%,98%,104%,105%,108%,96.3%,107%,100%,112%,108%,110%,104%,109%,101%,107%,108%,106%,107%,98.2%,
COc1cc(/C=N/NC(=O)c2cnn3c2NC(c2ccccc2)C3)ccc1OCc1ccccc1 (stereo unspecified),32.8%,40.2%,-1.18% (active),-54% (active),7.9% (active),19.1%,-29.8% (active),0.422% (active),-2.34% (active),6.15% (active),-20.5% (active),5.81% (active),-4.25% (active),19.6%,-48.3% (active),-52.6% (active),18.5%,14.8%,3.64% (active),
OC(c1ccc(F)c(C(F)(F)F)c1)c1cnccc1NC1CCCCC1 (stereo unspecified),51.7%,78.1%,85.8%,69.5%,40.2%,67.1%,69.9%,63.6%,-60.8% (active),90.2%,71.8%,55.2%,68.6%,79.6%,74.1%,85.4%,87.4%,77.8%,,
COc1ccc(-c2cnc3c(-c4cccc5ncccc45)cnn3c2)cc1,50%,0.736% (active),4.66% (active),33.9%,24.9%,32.8%,27.2%,18.3%,88.5%,58.1%,15%,-1.88% (active),26.7%,19%,32.2%,30.8%,51.3%,76.8%,,
CCCCCCCCCCCCCCCC[N+]1(C)CCN(SN2CC[N+](C)(CCCCCCCCCCCCCCCC)CC2)CC1,52.8%,78.9%,56.6%,29.6%,15.5%,54.8%,72%,30.3%,61%,70.5%,78.4%,53.9%,-7.8% (active),64.4%,71.2%,48.7%,92.9%,20.8%,40.4%,
COc1cc2oc(-c3cccc(C(=O)Nc4ccccc4)c3)cc(=O)c2c(O)c1OC,86.9%,73.2%,8.89% (active),33.7%,5.28% (active),91.3%,60.3%,31.5%,92.3%,65.6%,64.5%,76.3%,56.5%,37%,70%,19.4%,84.3%,83.7%,97.1%,
Clc1ccc(-c2ccc(CNCC3CCNCC3)o2)c(-c2ccccc2)c1,-39.8% (active),-12.1% (active),-78.3% (active),-86.7% (active),-39.3% (active),-70.7% (active),-79.5% (active),-90.2% (active),-76.3% (active),-94.2% (active),-85.4% (active),-86.5% (active),-88.2% (active),-82% (active),-86.1% (active),-90.3% (active),-75.3% (active),-83.3% (active),,
O=C1C=CC(=O)N1c1cccc(Cl)c1,,107%,101%,111%,76%,69.9%,93%,105%,-6.46% (active),123%,120%,132%,116%,108%,107%,113%,97.1%,114%,,121%
O=C1NN(C(=O)c2ccccc2)C(c2ccc(Cl)c(Cl)c2)=C/C1=C\c1ccc([N+](=O)[O-])cc1,,88.7%,101%,83%,3.02% (active),63.8%,96.2%,102%,27.9%,108%,88.3%,80.4%,74.3%,74.8%,88.5%,90.5%,96.5%,,,98%
c1ccc(-c2c(-c3ccccc3)[n+](Cc3ccc4ccccc4c3)c(-c3cccc4ccccc34)n2Cc2ccc3ccccc3c2)cc1,,-42.3% (active),-84.7% (active),-80% (active),-53.9% (active),-39.5% (active),-45.1% (active),-68.3% (active),-65% (active),-51.3% (active),-87.9% (active),-70.5% (active),-94.3% (active),-38.9% (active),-86% (active),-83.5% (active),-42.5% (active),-63.5% (active),-3.62% (active),4.47% (active)
CCCCCCCC(=O)OCC/C=C/C1OC1C1OC(=O)/C=C\C=C\C(=O)N(C(C)=O)C(=O)/C=C(/C)CCC2OC2C1OC(=O)NC(C)=O (stereo unspecified),,81.1%,79.8%,82.4%,53.3%,57.1%,95.1%,21.3%,62.3%,84.3%,123%,73.9%,78.7%,93.4%,90.9%,25.9%,84.2%,81.7%,,111%
CC(Sc1nc2ccccc2c(=O)n1CCc1ccc(S(N)(=O)=O)cc1)C(=O)Nc1ccc(Cl)cc1 (stereo unspecified),,76.6%,84.4%,94.7%,107%,56.3%,69.6%,80.2%,106%,99.4%,89.7%,82.6%,72.4%,74.7%,83.8%,90.8%,90.2%,105%,60.4%,73.4%
